Hits are enriched below; roughly 3.4% of the tested compounds scored in any of these assays.
EWS-Fli block: inhibitors of EWS/Fli oncoprotein transcriptional activity | actives 0.67% (n = 350,000) | A673 NR0B1-luciferase reporter, viability-normalised | inhibition, % at 12.6 µM;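 active = mean inhibition of at least 50% after viability correction, with every replicate also passing that limit; inconclusive = mean reaches 50% but only one of two replicates passes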;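 note: firefly luciferase signal divided by Alamar Blue viability fluorescence both relative to DMSO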
LGR2 antag: inhibitors of bursicon-induced Drosophila LGR2 receptor cAMP signaling. HEK293 LGR2, CRE-luciferase, bursicon-stimulated, 4 h. inhibition, % at 9.99 µM. actives 0.35% (n = 380,000). AID 720647;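 active = drop in luminescence signal, shown as inhibition above about 50% in the replicate tests, limit read from the data, passing the limit was not always enough; inconclusive = probably only some replicates passing the limit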;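 note: agonist challenge used bursicon conditioned medium at about half maximal strength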
PAX8 reporter: inhibitors of PAX8 transcriptional activity in RMG-I cells; inhibition, % at 12.6 µM; RMG-I TPO-luciferase reporter, SteadyGlo, 24 h; actives 1.2% (n = 360,000); AID 652154;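 active = mean replicate inhibition at least 60% with every replicate also reaching 60%; inconclusive = only one of the two criteria is met; inactive = mean below 60% and not all replicates reaching 60%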;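 note: luciferase light reporting Pax8 driven TPO promoter activity; plate controls were median of neutral control wells for no effect and mitoxantrone controls for full effect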
PGC1a acetyl inh: PGC1a acetylation modulation, inhibitor mode; U2OS PGC1a acetylation, AlphaScreen anti-acetyl-lysine; with virally co-expressed GCN5 acetyltransferase; inhibition, % at 15.6 µM; actives 0.17% (n = 350,000);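 active = every replicate shows inhibition of at least 40%; inconclusive = mean inhibition at least 40% but some replicate below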;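 note: 0% = neutral control wells and 100% = positive control wells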
SIRT5 block: inhibitors of human sirtuin-5 desuccinylase; Purified SirT5, succinyl-peptide AMC, trypsin-coupled fluorescence; actives 1.1% (n = 330,000); Q9NXA8; inhibition, % at 15 µM; in the data active = inhibition above about 15%; inconclusive = no clear call, values can overlap the other calls
Target sequence (Q9NXA8 whole entry, looked up): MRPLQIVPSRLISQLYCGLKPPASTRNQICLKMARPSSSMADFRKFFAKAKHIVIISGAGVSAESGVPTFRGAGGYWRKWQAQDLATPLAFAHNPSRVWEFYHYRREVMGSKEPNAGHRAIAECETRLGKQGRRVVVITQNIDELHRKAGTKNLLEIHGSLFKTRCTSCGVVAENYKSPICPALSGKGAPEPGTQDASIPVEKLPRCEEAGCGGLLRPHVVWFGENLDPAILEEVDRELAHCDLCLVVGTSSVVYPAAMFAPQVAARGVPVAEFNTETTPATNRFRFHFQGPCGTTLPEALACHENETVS
Ecoli rRNA inh: inhibitors of bacterial rRNA selective over humanized ribosomes | E. coli WT GFP vs humanized-ribosome RFP mutants, fluorescence, 24 h; active compounds read low; DMSO median 0, no signal -100 | GFP signal change (wild-type ribosome), % (test concentration not listed) | actives 1.6% (n = 350,000) | AID 720706;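 active = significant combined selectivity score with lowered wild-type GFP, culture density cut under 30%, mutant RFP and density less affected; inactive = any of these conditions unmet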
* = called active by the depositor.

`Clc1ccccc1N1CCN(Cc2ccc3c(c2)OCO3)CC1` gave EWS-Fli block -9.0, LGR2 antag 7.2, PAX8 reporter -21.7, PGC1a acetyl inh 0.5, SIRT5 block -3.0 and Ecoli rRNA inh -29.9.
Screening CCN(CC)C(=O)c1ccc(NC(=O)CCCSc2ccccc2)cc1 returned EWS-Fli block -49.5, LGR2 antag 0.1, PAX8 reporter -13.5, SIRT5 block 3.4 and Ecoli rRNA inh -14.8.
CCN(CC)C(=O)c1ccc(NC(=O)Nc2ccccc2F)cc1 was read as EWS-Fli block 61.7*, LGR2 antag 75.0*, PAX8 reporter 15.2, SIRT5 block 1.1 and Ecoli rRNA inh 5.1.
Screening Clc1ccccc1CN1CCN(c2ccccc2Cl)CC1 returned EWS-Fli block 3.3, LGR2 antag 13.7, SIRT5 block 1.0 and Ecoli rRNA inh -42.2*.
CC12CCC3C(CCC4(O)CC(O)CCC34C=O)C1(O)CCC2C1=CC(=O)OC1 (stereo not given) was read as EWS-Fli block 52.4*, LGR2 antag 84.2*, PAX8 reporter 100.7*, SIRT5 block -4.2 and Ecoli rRNA inh 10.8.
For CCCNC(=O)N1[C@@H]2c3ccc(-c4cccc(C(=O)N(C)C)c4)c(=O)n3C[C@H]1[C@H](CO)[C@H]2C(=O)O the results were EWS-Fli block 0.6, LGR2 antag 2.0, PAX8 reporter -7.8, PGC1a acetyl inh -0.5, SIRT5 block -26.4 and Ecoli rRNA inh 4.4.
For CC12CC[C@H]3[C@@H](CCC4(O)C[C@H](O)CCC34/C=N/NC(=O)c3ccccc3Cl)C1(O)CCC2C1=CC(=O)OC1 (stereo not given in full) the results were EWS-Fli block 6.2, LGR2 antag 21.4, PAX8 reporter -16.3, PGC1a acetyl inh -6.1, SIRT5 block 4.5 and Ecoli rRNA inh -1.8.
For C/C=C(\C)C(=O)N[C@@H](c1ccccc1)[C@@H](O)C(=O)O[C@H]1C[C@@]2(O)[C@@H](OC(=O)c3ccccc3)C3[C@](C)(C(=O)[C@H](OC(C)=O)C(=C1C)C2(C)C)[C@H](O)C[C@H]1OC[C@@]31OC(C)=O (stereo not given in full) the results were EWS-Fli block 57.7* and PGC1a acetyl inh -8.4.
For COc1cccc2c1cc([N+](=O)[O-])c1c(C(=O)O)cc3c(c12)OCO3 the results were EWS-Fli block 33.0, LGR2 antag 67.3*, PGC1a acetyl inh -2.1, SIRT5 block 5.3 and Ecoli rRNA inh -58.8.
O=C1CNC[C@@H]2[C@H](c3ccc(Br)cc3)[C@H](CO)N12 was read as EWS-Fli block -15.6, LGR2 antag -10.4, PAX8 reporter -22.9, PGC1a acetyl inh -0.3, SIRT5 block -2.8 and Ecoli rRNA inh -3.5.
`CC(C)NC(=O)N1[C@@H]2Cn3c(ccc(-c4cccc(C(=O)N(C)C)c4)c3=O)[C@H]1[C@@H](C(=O)O)[C@@H]2CO` gave EWS-Fli block -7.2, LGR2 antag 0.9, SIRT5 block -13.8 and Ecoli rRNA inh 2.7.
Screening CN1C(=O)N(C)C(=O)C2(Cc3cc([N+](=O)[O-])ccc3N3CCN(C(=O)c4ccccc4)CC32)C1=O (stereo not given) returned EWS-Fli block 0.7, LGR2 antag -17.9, PAX8 reporter 9.8, PGC1a acetyl inh -4.6, SIRT5 block 1.3 and Ecoli rRNA inh -12.4.
`COC(=O)[C@H]1[C@H](CO)[C@H]2Cn3c(ccc(C4=CCCCC4)c3=O)[C@@H]1N2CCc1ccccc1` gave EWS-Fli block 1.2, LGR2 antag -6.7, PAX8 reporter 11.3, SIRT5 block -9.3 and Ecoli rRNA inh -7.5.
C[C@@H]1CN([C@@H](C)CO)C(=O)c2c(c3ccccc3n2C)-c2ccccc2CO[C@@H]1CN(C)C(=O)Oc1ccccc1 was read as LGR2 antag -4.6, PAX8 reporter -19.6, PGC1a acetyl inh -53.4, SIRT5 block 0.9 and Ecoli rRNA inh -0.2.
For CCC(C)C(=O)N[C@@H](c1ccccc1)[C@@H](O)C(=O)O[C@H]1C[C@@]2(O)[C@@H](OC(=O)c3ccccc3)C3[C@](C)(C(=O)[C@H](OC(C)=O)C(=C1C)C2(C)C)[C@@H](O)C[C@H]1OC[C@@]31OC(C)=O (stereo not given in full) the results were EWS-Fli block 56.2*, LGR2 antag 7.3, PGC1a acetyl inh -16.5, SIRT5 block -0.3 and Ecoli rRNA inh 1.3.
`CC1OC(OC2C=C3CCC4C(CCC5(C)C(c6ccc(=O)oc6)CCC45O)C3(C)CC2)C(O)C(OC2OC(CO)C(O)C(O)C2O)C1O` (stereo not given) gave EWS-Fli block inconclusive, LGR2 antag 84.5*, PAX8 reporter 106.0*, PGC1a acetyl inh 32.4 and SIRT5 block -2.8.
COc1ccc(C2=CC(c3ccc(OC)c(OC)c3)c3c(c4ccccc4oc3=O)O2)cc1OC (stereo not given) was read as EWS-Fli block 57.7*, LGR2 antag 14.5, PAX8 reporter 12.0, PGC1a acetyl inh -11.7, SIRT5 block 2.1 and Ecoli rRNA inh 7.4.
For O=C1NC(=O)C2(Cc3cc([N+](=O)[O-])ccc3N3CCN(C(=O)c4ccccc4)CC32)C(=O)N1 (stereo not given) the results were EWS-Fli block -5.6, LGR2 antag 18.5, PAX8 reporter -14.2, PGC1a acetyl inh 11.7, SIRT5 block 5.3 and Ecoli rRNA inh -29.3*.
O=C(O)c1nn(Cc2ccc(Cl)cc2Cl)c2ccccc12 was read as EWS-Fli block -2.0, LGR2 antag 63.0*, PAX8 reporter -12.3, PGC1a acetyl inh -0.7 and SIRT5 block -1.4.
CN(C)CC#Cc1ccc([C@@H]2[C@H](CO)N3CCCCN(C(=O)Cc4ccccn4)C[C@@H]23)cc1 was read as EWS-Fli block -5.9, LGR2 antag -14.6, PAX8 reporter -0.9, PGC1a acetyl inh 9.8, SIRT5 block -2.9 and Ecoli rRNA inh 3.2.
CC[N+](C)(CC)CCCCOc1ccc2c(c1)C(=O)c1cc(OCCCC[N+](C)(CC)CC)ccc1-2 was read as EWS-Fli block 9.9, LGR2 antag 3.3, PAX8 reporter 5.7, PGC1a acetyl inh -4.7, SIRT5 block -1.7 and Ecoli rRNA inh -52.6*.
For CC/C=C/CC(=O)N[C@@H](c1ccccc1)[C@@H](O)C(=O)O[C@H]1C[C@@]2(O)[C@@H](OC(=O)c3ccccc3)C3[C@](C)(C(=O)[C@H](OC(C)=O)C(=C1C)C2(C)C)[C@@H](O)C[C@H]1OC[C@@]31OC(C)=O (stereo not given in full) the results were EWS-Fli block 35.7, PGC1a acetyl inh -8.8, SIRT5 block -1.3 and Ecoli rRNA inh 11.6.

From PubChem BioAssay
